Compound activity deposited in PubChem by National Center for Advancing Translational Sciences (NCATS).
FMDV antiviral: High Throughput Screening for Foot and Mouth Disease Virus Antivirals; FMDV antiviral cell-based qHTS; Potency, µM (doses to about 57.9 µM), for the others: top-dose activity change, negative = inhibition, actives largely listed as inhibitors; 410,000 tested, 1.2% active; calls by dose curve; tested in HEK293T cells; further: read-out not given here; potency means the concentration at half of the fitted maximal effect; on the % scale 0 is the no-effect control and ±100 the full control effect; nearly all actives have a fitted effect of over 45% in size
HCMV inh: qHTS Assay for inhibitors of the human cytomegalovirus (HCMV). HFF cells, HCMV-luciferase reporter, 72 h; active compounds read low. activity change, negative = inhibition, % at 57.5 µM. 410,000 tested, 4.5% active; in the data active means activity change below about -60%; inconclusive means no clear call, values can overlap the other calls; inactive means above about -39%; further: on the % scale 0 is the no-effect control and ±100 the full control effect
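Steps: HFFs plated, 16 h 37C; compounds added; HCMV-luciferase added to MOI 1 PFU/cell; 72 h 37C; OneGlo reagent, 5 min room temperature; luminescence read, normalized to controls.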
SARS PLpro yeast: qHTS of Yeast-based Assay for SARS-CoV PLP. Potency, µM (doses to about 32.9 µM), for the others: at the highest dose activity, positive = growth rescue, hits mostly activators. AID 485353, 2010. 330,000 tested, 0.19% active. S. cerevisiae expressing SARS-CoV PLpro, growth rescue; calls by dose curve; further: potency means the concentration at half of the fitted maximal effect; 0% is about no effect; nearly all actives have a fitted effect of over 55% in size
Marburg entry inh: qHTS for inhibitors of binding or entry into cells for Marburg Virus; Potency, µM (top dose mostly 37.8 µM), inactives show at the top dose activity change, negative = inhibition, most hits filed as inhibitors; Marburg virus pseudotyped entry inhibition, cell reporter; AID 540276, 2011; 300,000 tested, 1.8% active; calls by dose curve; tested in HEK293 cells; further: potency means the concentration at half of the fitted maximal effect; on the % scale 0 is the no-effect control and ±100 the full control effect
HCV inhibitor: qHTS Assay for Inhibitors of Hepatitis C Virus (HCV) | Huh7.5.1 HCVcc-Cre infection, luciferase reporter, 44 h | Potency, µM (doses to about 41.8 µM), inactives show top-dose activity change, negative = inhibition, most hits filed as inhibitors | 340,000 tested, 3.4% active | AID 651820, 2012; active means well fitted inhibition curve with a large enough effect; inconclusive means small, poorly fitted or top-dose-only effect, or another doubt; inactive means no such curve, though single readings can be large or run the other way; further: potency means the concentration at half of the fitted maximal effect; on the % scale 0 is the no-effect control and ±100 the full control effect
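Cells (1,000/well) were plated 4 h before compound, then infected with HCVcc-Cre virus (~0.5 moi). After 44 h further culture, infection was read as luciferase luminescence following a 15 min substrate incubation at room temperature.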
LASV entry inh: qHTS for Inhibitors of binding or entry into cells for Lassa Virus | Potency, µM (titrated, usually from 37.9 µM), for inactives: at the top dose activity change, negative = inhibition, most hits filed as inhibitors | 300,000 tested, 1.2% active | Lassa virus pseudotype entry inhibition, cell reporter | AID 540256, 2011; calls by dose curve; tested in HEK293 cells; further: potency means the concentration at half of the fitted maximal effect; on the % scale 0 is the no-effect control and ±100 the full control effect; nearly all actives have a fitted effect of over 50% in size
Starred values were filed as active, the others as inactive; ? = inconclusive; . = no result shown; ! = a repeat was not active; [ ] = remark or other dose. Rows were chosen to be rich in hits. Some 8% of all compounds tested hit in one or more screens of this group.

SMILES | FMDV antiviral | HCMV inh | SARS PLpro yeast | Marburg entry inh | HCV inhibitor | LASV entry inh
Cc1nnsc1S(=O)c1ccc(F)cc1 (stereo unspecified) | ? | -69* | 0% | . | -1% | .
CCN1CCN(Cc2ccc(NC(=O)c3ccc(C)c(NC(=O)N4CCNC4=O)c3)cc2C(F)(F)F)CC1 | -21% | -94*! | -8% | . | ? | .
CC1CCN(C2=NC(=O)/C(=C/c3cn(-c4ccccc4)nc3-c3cccc(S(=O)(=O)N(C)C)c3)S2)CC1 | -3% | -62* | 8% | ? | ? | -24%
CCOc1cc(C)nc(N2CCC(C(=O)NC3CC3)CC2)n1 | -3% | -12 | . | 20%[46.1 µM] | 13% | 13%
C=CCN1C(=O)CC[C@@]23C1=NC(C(=O)OC)=C(C(=O)OC)[C@@H]2N(CC=C)c1ccccc13 | . | . | . | -3%[14.2 µM] | . | .
COc1ccc2oc(=O)c(-c3cn4c(n3)sc3cc(F)ccc34)cc2c1 | -8% | -29 | . | . | . | 2%[46.1 µM]
CC1CN(C(=O)CCC(=O)NCc2cccs2)c2ccccc2O1 (stereo unspecified) | -7% | -2 | . | ? | . | -16%[46.1 µM]
Cc1ccc(SCCN2CCN(CCc3ccccc3)CCC2=O)cc1 | -5% | 17 | 1% | . | 2.2µM* | .
CCc1cccc(NC(=O)c2ccc3c(=O)n4c(nc3c2)CCCCC4)c1 | -29% | -17 | -2% | . | 13µM* | .
CCOc1cccc(SCc2noc(C(=O)NCC3CCCO3)c2C(=O)O)c1 (stereo unspecified) | -10% | -12 | 4% | 5% | 21% | .
C=CCc1cccc([C@@H]2[C@@H](C)CC[C@H]3C(=O)N4[C@@H](c5cc(OC)c(OC)c(OC)c5)c5[nH]c6ccccc6c5C[C@H]4C(=O)N23)c1 | . | . | 0% | -12% | 7%[8.37 µM] | ?
C=CC[C@@H](CC(=O)OC(C)(C)C)C(=O)OC[C@@H]1CCCN1C(=O)[C@H](CC=C)CC(=O)NCCO | -15% | -9 | 5% | . | -5% | .
COCCN(CCOC)C(=O)c1ccc(SCc2ccc(C)cc2)c([N+](=O)[O-])c1 | -16% | -26 | 0% | 28%[46.1 µM] | 5% | -23%
COC(=O)c1ccc(NC(=O)Cc2coc3cc(C)ccc23)cc1 | -8% | -8 | . | 6%[46.1 µM] | . | -2%[46.1 µM]
COc1cccc(-c2cc(C(F)(F)F)n3nc(C(=O)N4CCCCC4c4cccnc4)cc3n2)c1 (stereo unspecified) | ? | -68* | -4% | ? | 5.6µM* | .
O=C(c1ccc(CSc2ccc(Cl)cc2)cc1)N1CCCC1 | 12% | -63* | -1% | . | ? | .
CCc1ccc2nc(SCC(=O)N3CCCCC3)c(C#N)cc2c1 | 5% | 1 | . | ? | ? | ?
O=C(N/N=C/c1ccc[nH]1)c1ccc(O)cc1 | 25% | -16 | -1% | ? | -5% | ?
COc1cc(C(=S)N2CCOCC2)ccc1OS(=O)(=O)c1ccc(NC(C)=O)cc1 | 13µM* | -73* | 9% | ? | ? | ?
COc1cc(CNC(C)(C)CO)cc(Br)c1OCc1ccc(Cl)cc1 | 0% | ? | -14% | ? | 5µM* | ?
CCCc1nnc(NC(=O)c2nc(SCC)ncc2Cl)s1 | -17% | -3 | . | -15%[46.1 µM] | . | 3%[46.1 µM]
O=c1[nH]n(-c2ccc(F)cc2)c2ncccc12 | 1% | -7 | -12% | 6% | 16% | 5%
Cc1ccc(NC(=O)COc2ccc(CCO)cc2-n2nc3ccccc3n2)cc1C | -18% | ? | ? | ? | 13µM* | ?
COC(=O)[C@@]1(Cc2ccc(OC)cc2)[C@H]2c3cc(C(=O)N(C)C)n(C[C@H](O)CO)c3C[C@H]2CN1C(=O)c1ccccc1 | -4% | 16 | -4% | 28% | 3%[8.37 µM] | 4%
CCOc1ccccc1N(CC(=O)NC1CCCCC1)S(=O)(=O)c1ccc(C)cc1 | 15% | -77* | 5% | 3.2µM* | -13% | ?
N/C(=N\OC(=O)Cc1ccccc1[N+](=O)[O-])c1ccncc1 | -6% | -61* | -5% | ? | 5% | 20%
CCOC(=O)c1ccc(NC(=O)C2(c3ccc(OC)cc3)CCOCC2)cc1 | -22% | -11 | -3% | -12% | -22% | ?
C[C@@H]1CN(Cc2ccc3c(c2)CN(Cc2cccc4c2OCO4)CCO3)C[C@H](C)O1 | -4% | . | . | . | . | .
COc1cccc(-c2ccnc(-n3ncc(C(=O)NCc4cccnc4)c3C3CC3)n2)c1 | -24% | . | . | . | . | .
